# According to PubChem BioAssay (Tox21):
# Records with an inconclusive call do not appear. Activity calls are given as the source filed them. Calls come from the whole dose curve; as a rule, active = well fitted cell-killing curve with a large enough effect in the repeat runs; inconclusive = weak or mixed curves; inactive = flat fitted curve, though single readings scatter.
# Assay: qHTS RealTime-Glo MT Cell Viability Assay in HepG2 cells - 32 hour (AID 1224877); note: nearly all actives have a fitted effect of over 55% in size
# Conditions: RealTime-Glo luminescence; series mostly up to 76.8 µM; activity change, negative = cytotoxic: at the top concentration
# Source text: U.S. Tox21 Program National Center for Advancing Translational Sciences [NCATS] NIH Chemical Genomics Center [NCGC] U.S. Environmental Protection Agency [EPA] National Institutes of Environmental Health Sciences [NIEHS] National Toxicology Program [NTP] U.S. Food and Drug Administration [FDA] Tox21 Assay Overview: Measure of cell viability is critical in the cell-base assay. Analysis of cell viability is necessary for the characterization of cell responses to cytotoxic drugs and environmental stress. A RealTime-Glo MT Cell Viability Assay to monitor cell viability in real time of continues cell culture during 40 hours of compound treatment was used to screen Tox21 10K library compounds in HepG2 cells. The RealTime-Glo MT Cell Viability Assay is a nonlytic, homogeneous, bioluminescent method to measure cell viability in real time using a simple, plate-based method. The assay involves adding NanoLuc luciferase and a cell-permeant prosubstrate to cells in culture. Viable cells reduce the proprietary prosubstrate to generate a substrate for NanoLuc luciferase. This substrate diffuses from cells into the surrounding culture medium, where it is rapidly used by the NanoLuc Enzyme to produce a luminescent signal. The signal correlates with the number of viable cells, making the assay well suited for cytotoxicity studies.
# Tox21 Assay Protocol Summary: The mixture of HepG2 cell suspension and reagents were dispensed at 600cells/6 ul/well in 1536-well tissue culture treated black solid bottom plates using a Multidrop dispenser. After the assay plates were incubated at a 37 C/5% CO2 incubator for 5 hours, 23 nL of compounds dissolved in DMSO, positive and negative controls was transferred to the assay plate by a pintool work station. The plates were incubated at 37 C for 40 hours. The luminescence intensity were measured at 0h, 8h, 16h, 24h, 32h and 40h time points using ViewLux plate reader during compound treatment.
# % is set by controls: 0 for no effect and ±100 for the full control effect.
SMILES,"activity change, negative = cytotoxic",Potency
CCCBr,-5.34% (inactive),–
CCCN(CCC)C(=O)Cc1c(-c2ccc(Cl)cc2)nc2ccc(Cl)cn12,-16.8% [at 35.3 µM] (inactive),–
CCC1CCC(=O)O1 (stereo not given),1.12% (inactive),–
COc1cc(C[C@@H](C)N)c(OC)cc1Br,-8.46% (inactive),–
C=CCc1ccccc1O,1.26% (inactive),–
COC1CC(=C(c2cccs2)c2cccs2)C[N+](C)(C)C1 (stereo not given),0.845% [at 35.3 µM] (inactive),–
NNCCO,-1.41% (inactive),–
CC(C)(C)NCC(O)c1cc(Cl)c(N)c(C(F)(F)F)c1 (stereo not given),1.89% [at 35.3 µM] (inactive),–
C=CC(=O)NC(C)(C)CC(C)=O,0.397% (inactive),–
C=C(C)C(=O)OCCCCOC(=O)C(=C)C,2.58% (inactive),–
C[N+]1(CCC(C(N)=O)(c2ccccc2)c2ccccc2)CCCCC1,-0.502% [at 35.3 µM] (inactive),–
CN1CC[C@]23c4c5ccc(O)c4O[C@H]2[C@@H](O)CC[C@H]3[C@H]1C5,0.0688% (inactive),–
CCOP(=S)(S)OCC,0.789% (inactive),–
COC1=CC(=O)O[C@@H](/C=C/c2ccc3c(c2)OCO3)C1,-4.29% (inactive),–
Cc1cccc(C)c1NC1=NCCCS1,-5.5% [at 35.3 µM] (inactive),–
CCCSP(=S)(OCC)Oc1ccc(SC)cc1 (stereo not given),-11.7% (inactive),–
CCC1(CC)C(=O)NC(=O)NC1=O,-0.184% [at 35.3 µM] (inactive),–
C=CCSSCC=C,0.938% (inactive),–
C[N+](C)(C)CC1CO1 (stereo not given),0.232% (inactive),–
CCCCCl,5.62% (inactive),–

SMILES,"activity change, negative = cytotoxic",Potency
CCCC[N+]1(C)[C@@H]2CC(OC(=O)[C@H](CO)c3ccccc3)C[C@H]1[C@@H]1O[C@@H]12 (stereo not given in full),3.21% [at 35.3 µM] (inactive),–
Cc1cnc(C2=NC(C)(C(C)C)C(=O)N2)c(C(=O)O)c1 (stereo not given),1.42% (inactive),–
Nc1cccc2ccccc12,–,inactive
CC[N+]1(CCOC(=O)C(O)(c2ccccc2)c2ccccc2)CCCCC1,0.344% [at 35.3 µM] (inactive),–
COc1ccccc1N1CCNCC1,0.655% [at 35.3 µM] (inactive),–
C=CC(=O)OCC,1.76% (inactive),–
C1CS1,-1.33% (inactive),–
O=C(O)C(O)C(O)C(=O)O (stereo not given),-0.257% (inactive),–
C#CC(O)(C=CCl)CC (stereo not given),0.844% [at 35.3 µM] (inactive),–
CN(C)C(=O)Nc1cccc(OC(=O)NC(C)(C)C)c1,0.0888% (inactive),–
C=CCOC(=O)C(C)(C)OC(=O)c1cc(-n2c(=O)cc(C(F)(F)F)n(C)c2=O)ccc1Cl,-7.65% (inactive),–
COCc1cnc(C2=NC(C)(C(C)C)C(=O)N2)c(C(=O)O)c1 (stereo not given),0.222% (inactive),–
CCOC(=O)c1cn2nc(OP(=S)(OCC)OCC)cc2nc1C,-12.5% (inactive),–
CCC(C)(C)O,-0.699% (inactive),–
Cc1nnc(-c2ccccc2)c(=O)n1N,0.346% (inactive),–
Cc1nc2ccccc2c(=O)n1-c1ccccc1Cl,-13.9% (inactive),–
CCOC(=O)C1OC1(C)c1ccccc1 (stereo not given),–,inactive
O=[N+]([O-])O[C@H]1CO[C@H]2[C@@H]1OC[C@H]2O[N+](=O)[O-],1.05% [at 35.3 µM] (inactive),–
C[C@@H]1C[C@@H]([C@H](O)CC2CC(=O)NC(=O)C2)C(=O)[C@@H](C)C1,–,inactive
CC1(C)CC(=O)CC(C)(C)N1[O],1.22% (inactive),–
